Five molecules from PubChem BioAssay AID720524 (National Center for Advancing Translational Sciences (NCATS), 2013) can be followed below.

The whole screen tested about 1,400 compounds, of which about 1,000 (71%) were called active. Not shown: some 12% with an inconclusive outcome. The call rests on the fitted dose curve; in most records, active means well fitted inhibition curve with a large enough effect; inconclusive means small, poorly fitted or top-dose-only effect; inactive means no such curve, though single readings can be large or run the other way. So high a share suggests a set chosen from earlier hits. Only a sample is shown.
Potency means the concentration at half of the fitted maximal effect.

The assay can be described thus: Nrf2 qHTS screen for inhibitors: Nrf2 A549 ARE-Fluc Confirmation Assay for Hit Validation. Further: nearly all actives have a fitted effect of over 65% in size. Conditions: A549 ARE-firefly luciferase reporter, luminescence. The source says:
Nrf2 is a transcription factor that maintains cellular redox homoestasis and protects cells from xenobiotics. Nrf2 binds to the antioxidant response element (ARE) to induce gene expression of a broad spectrum of genes that encode for antioxidants. […] Finding a small molecule that act as an inhibitor of Nrf2 function would represent a novel therapeutic target that could lead to improvement in survival of patients undergoing chemo- and/or radio- therapy.
In collaboration with the Biswal laboratory, a cell based, luminescence assay (BugLite) was developed to detect the Nrf2 activity using the A549 ARE_Fluc cells (AID 493153). This assay was coupled with a fluorescence based (CellTiter Fluor) cytotoxicity assay to identify and exclude toxic compounds. This coupled assay was used to evaluate selected compounds for hit validation. The data herein is the result of the BugLite assay where decrease in luminescence signal = inhibition of Nrf2 activation. Inhibition is the desired outcome for this assay.
NIH Chemical Genomics Center [NCGC]
NIH Molecular Libraries Probe Centers Network [MLPCN]
Assay Submitter (PI): Shyam Biswal, Johns Hopkins University
[1] Shibata T., et al., Genetic alteration of Keap1 confers constitutive Nrf2 activation and resistance to chemotherapy in gallbladder cancer. Gastroenterology, 2008.
[2] Sjoblom T., et al., The consensus coding sequences of human breast and colorectal cancers. Science, 2006.
Five uL of cell suspension was dispensed into 1536-well white TC-treated plate using the Kalypsys dispenser to achieve a density of 5000 cells/well in all columns except column 1. The plates were incubated at 37deg C at 5% CO2 for 2 hours before 23 nL of compounds were added with the Kalypsys pin tool equipped with a 1,536-pin array. The control compounds Budesonide and Staurosporine were added at a concentration of 2mM. Budesonide was also added as a 1:10 titration, starting at 200uM, to achieve the dose-response control signal. The plates were incubated for 18-24 hour at 37deg C, 5% CO2 followed by a 5ul addition of 5% FBS OPTI-MEM growing media in column 1 as negative control. One microliter of 5x CellTiter Fluor (Promega) was added to each well and the assay plates were incubated at 37deg C, 5% CO2 for 30 minutes. The fluorescence signal was read using the PerkinElmer ViewLux plate reader (Ex = 405 nm /Em = 525 nm) for a 3 second exposure. After the signal was taken, 3 uL of 3x BugLite was dispensed into all wells. The plates were then incubated at room temperature for 15 minutes. A second ViewLux read (40 sec exposure) was performed to detect the luminescence signal. Cytotoxicity was assessed through the first fluorescent read while biochemical activity against Nrf2 was measured in the luminescent read. The data was normalized to the positive and negative controls.
(qHTS replaces the single test concentration by a dilution series.)
Regarding `c1ccc2c(c1)[I+]c1ccccc1-2`, the Potency is 206 nM (active).
The value for `CC[C@H]1CN2CCc3cc(OC)c(OC)cc3[C@@H]2C[C@@H]1C[C@H]1NCCc2cc(OC)c(OC)cc21` was 146 nM (active); that for `CCC(C)(O)C(=O)OC1C(=O)OC2CC3C(C)=CC(=O)C(O)C3(C)C3C4(O)OCC23C1C(C)C4O` (stereo not given) was 580 nM (active).
`COC1C(O)C(C)OC(OC2CCC3(C=O)C(CCC4C3CCC3(C)C(C5=CC(=O)OC5)CCC43O)C2)C1O` (stereo not given): the Potency was 11.6 nM (active).
The value for `C[C@]12CC[C@H](O)C[C@H]1CC[C@@H]1C2CC[C@]2(C)[C@@H](C3=CC(=O)OC3)[C@@H](O)C[C@]12O` (stereo not given in full) was 1640 nM (active).
